FAK blocker: blocks human focal adhesion kinase activity. Q05397. AID 727. inhibition, %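 (tested at 7 µM)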. biochemical FAK kinase activity assay. 97,000 tested, 0.84% active; in the data active means inhibition above about 19%
Pyk2 oligo antag: Pyk2 (human) oligomerization antagonism; 99,000 tested, 0.83% active; Q14289; z-score (the deposit names both 25 µM and 10 µM); AID 1347419; Q293 cells, Pyk2 FERM NanoBiT luminescence; stronger effect = lower value;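 active means Z-score of -3 or lower, scaled per plate to the spread of control and sample wells; inactive means z-score above -3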;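 further: negative z-score means lost luminescence so less FERM oligomerization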
Mac1 fbg inh: CD11b/CD18-fibrinogen binding inhibition; AID 1497; inhibition, % at 10 µM; K562 CD11b/CD18 adhesion to fibrinogen, ATPlite luminescence; Mn2+ added to activate the integrin; 93,000 tested, 0.54% active;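 active means primary inhibition of 50% or more at 10 µM, then 40% or more on retest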
Target sequence (P05107 whole entry, looked up, other chains not shown): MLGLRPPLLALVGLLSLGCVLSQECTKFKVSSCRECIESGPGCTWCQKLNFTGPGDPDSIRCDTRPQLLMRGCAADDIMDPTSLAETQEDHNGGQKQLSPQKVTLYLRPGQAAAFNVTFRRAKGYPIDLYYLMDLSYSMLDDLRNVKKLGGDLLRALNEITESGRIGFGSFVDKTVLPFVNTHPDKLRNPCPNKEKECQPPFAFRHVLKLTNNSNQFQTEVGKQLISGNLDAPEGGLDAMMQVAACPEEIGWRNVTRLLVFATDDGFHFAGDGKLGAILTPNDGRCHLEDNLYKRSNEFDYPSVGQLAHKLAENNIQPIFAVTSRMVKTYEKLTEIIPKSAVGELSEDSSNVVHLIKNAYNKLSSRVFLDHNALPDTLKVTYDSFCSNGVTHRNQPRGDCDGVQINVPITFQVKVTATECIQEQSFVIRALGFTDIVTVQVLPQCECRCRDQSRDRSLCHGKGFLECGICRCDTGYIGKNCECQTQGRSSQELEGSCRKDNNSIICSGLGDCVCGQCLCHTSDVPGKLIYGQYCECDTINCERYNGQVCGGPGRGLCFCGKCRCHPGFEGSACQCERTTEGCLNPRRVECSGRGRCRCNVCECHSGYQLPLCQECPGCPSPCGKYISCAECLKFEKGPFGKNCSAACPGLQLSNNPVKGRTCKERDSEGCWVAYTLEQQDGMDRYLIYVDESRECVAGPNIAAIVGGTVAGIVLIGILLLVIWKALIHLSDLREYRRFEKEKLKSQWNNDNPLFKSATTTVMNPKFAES
CD11b adhes enh: enhancers of human CD11b/CD18 binding to fibrinogen; P05107+P11215; K562 CD11b/CD18 adhesion to fibrinogen, ATPlite luminescence; activation, % at 10 µM; 93,000 tested, 0.07% active;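 active means 10 µM primary screen giving 50% or more activity, confirmed by 40% or more on retest at that dose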
Large screens that a line does not name were inactive. Sampled rows, rich in hits. Any-hit rate of the full collection: about 1.8%.

O=C(Cc1cccs1)Nc1nc(-c2ccc(F)cc2F)cs1	Mac1 fbg inh 65.3
CCc1ccccc1NC(=O)CN(C)C(=O)CSc1nn(-c2ccccc2)c(=S)s1	none (no result: FAK blocker, Pyk2 oligo antag)
CCC(=O)NC(c1ccc([N+](=O)[O-])cc1)c1c(O)ccc2ccccc12 (stereo not drawn)	Pyk2 oligo antag -3.1
Cc1c(NC(=O)c2nn(C)c(=O)c3ccccc23)c(=O)n(-c2ccccc2)n1C	none (no result: Mac1 fbg inh, CD11b adhes enh)
CCC(=O)NC(c1ccccc1Cl)c1c(O)ccc2ccccc12 (stereo not drawn)	none (no result: FAK blocker, Pyk2 oligo antag)
Cc1[nH]c2ccccc2c1/C=N/Nc1ccc([N+](=O)[O-])cc1S(=O)(=O)Nc1ccc(Cl)cc1	Pyk2 oligo antag -3.36
O=C(Nc1nc(-c2nc3ccccc3s2)cs1)c1ccc(S(=O)(=O)N2CCOCC2)cc1	Pyk2 oligo antag -3.6
CC(=O)NC1(C(F)(F)F)C(=O)Nc2c1c(=O)[nH]c(=O)n2Cc1ccco1 (stereo not drawn)	none
CC1Cc2cc(-c3csc(NC(=O)Cc4cccs4)n3)ccc2N1S(C)(=O)=O (stereo not drawn)	Pyk2 oligo antag -3.12
C=CCn1c(SC(C)CC)nc(O)cc1=O (stereo not drawn)	Pyk2 oligo antag -4.5
Cc1cccc(C(=O)N/N=C/c2ccc(OCC(=O)N3CCCCC3)cc2)c1	none
Cc1nn(C(C)C(=O)N2CCc3ccccc32)c(C)c1[N+](=O)[O-] (stereo not drawn)	none
COc1ccc(CNC(=O)CCCn2c(SCC#N)nc3cc4c(cc3c2=O)OCO4)cc1	none (no result: Mac1 fbg inh, CD11b adhes enh)
Nc1cc(-c2ccccc2)nn1S(=O)(=O)c1ccc(F)cc1	Mac1 fbg inh 63 (no result: Pyk2 oligo antag)
CC(=O)NC(CC(=O)Nc1cccc(S(=O)(=O)N2CCCCC2)c1)c1ccccc1 (stereo not drawn)	none
Cc1ccc(Nc2cc(C)nc(-c3ccccc3O)n2)cc1	none
O=C(Nc1ccc(-c2noc(CCc3ccccc3)n2)cc1)c1cccnc1	Pyk2 oligo antag -3.26 (no result: FAK blocker)
CCCCCCCCOC(=O)c1ccc(N)cc1	Pyk2 oligo antag -3.3 (no result: Mac1 fbg inh, CD11b adhes enh)
Cc1ccc(S(=O)(=O)NC(CC(C)C)C(=O)NCc2ccco2)cc1 (stereo not drawn)	none
O=C(/C=C/c1cccnc1)c1ccc(NC(=O)c2cccc(Br)c2)cc1	CD11b adhes enh 71.5
COc1ccc(-c2nn(-c3ccccc3)cc2C(=O)Nc2nccs2)cc1	none
Cc1cccc(Oc2sc(C(=O)c3ccccc3)c(N)c2C#N)c1	none (no result: Mac1 fbg inh, CD11b adhes enh)
COc1ccc(NC(=O)c2cccc(S(=O)(=O)Nc3ccc(Br)cc3)c2)cn1	Mac1 fbg inh 103 (no result: FAK blocker, Pyk2 oligo antag)
COc1cccc(-c2nn(-c3ccccc3)cc2C(=O)Nc2nccs2)c1	Pyk2 oligo antag -3.65
CC(C)CC(=O)c1c[nH]c(C(=O)NCc2cccs2)c1	none
CCN1CCN(c2ncnc3c2cnn3-c2ccccc2)CC1	none (no result: Pyk2 oligo antag)
O=C(NCCN1CCOCC1)c1cc2cc(Cl)cc(Cl)c2oc1=O	none (no result: Pyk2 oligo antag, Mac1 fbg inh, CD11b adhes enh)
O=C(Cn1nnc2ccccc21)OCC(=O)c1ccccc1	none (no result: Mac1 fbg inh, CD11b adhes enh)
COc1cc(C(=O)Nc2nc(-c3cccs3)cs2)cc(OC)c1OC	Pyk2 oligo antag -4.31
COc1ccc(CNC(NC(=O)c2ccccc2)(C(F)(F)F)C(F)(F)F)cc1	none (no result: FAK blocker, Pyk2 oligo antag)
COc1nnc(-c2ccc(N3CCCCC3)c(NC(=O)C3CCCCC3)c2)c2ccccc12	none
CC(=O)[C@@H]1[C@@H]2C(=O)N(C3CCCCC3)C(=O)[C@@H]2C2c3ccccc3C=CN21 (stereo partly drawn)	none (no result: Pyk2 oligo antag)
Cc1cc(N2C3CCC2CC(O)(c2ccc(F)cc2)C3)nc(-c2ccccc2)n1 (stereo not drawn)	Pyk2 oligo antag -3.07
CCOC(=O)C1=C(C)NC2=C(C(=O)CCC2)C1c1cccs1 (stereo not drawn)	none
Cc1ccc(N(CC(O)CON=C2c3ccccc3-c3ccccc32)S(C)(=O)=O)cc1 (stereo not drawn)	none
CS(=O)(=O)N(CC(=O)Nc1ccc(F)c(F)c1)c1cccc([N+](=O)[O-])c1	none (no result: FAK blocker, Pyk2 oligo antag)
Fc1ccc(-c2n[nH]c(=S)n2/N=C/c2c[nH]c3ccccc23)cc1	none (no result: FAK blocker, Pyk2 oligo antag)
COc1ccc(C(=O)n2c(SC)nc3cc4c(cc32)OCCO4)cc1	none
CCOC(=O)c1cc2sccc2n1CC(=O)N1CCc2ccccc21	Pyk2 oligo antag -3.5
Cc1oc2cc(O)cc(C)c2c(=O)c1-c1cnn(-c2ccccc2)c1	Pyk2 oligo antag -3.78
CN1C(=O)C2(C(C#N)=C(N)Oc3n[nH]c(-c4ccc(Cl)cc4)c32)c2ccccc21 (stereo not drawn)	Pyk2 oligo antag -3.05
CC(=O)OC1CCC2(C)C(COc3ccc4ccc(=O)oc4c3)C(C)(O)CCC2C1(C)C (stereo not drawn)	Pyk2 oligo antag -3.3
COc1cccc2cc(-c3cn4ccc(C)cc4n3)c(=O)oc12	FAK blocker 18.9 (no result: Mac1 fbg inh, CD11b adhes enh)
O=C(Nc1ccc2oc(-c3ccccc3F)nc2c1)c1ccc2c(c1)OCCO2	Pyk2 oligo antag -3.1
CC(=O)N(Cc1ccco1)c1nc(C(=O)Nc2ccc(Cl)cc2)c(C)s1	none (no result: FAK blocker, Pyk2 oligo antag)
Cc1nn(-c2cc(N3CCCCCC3)ccc2[N+](=O)[O-])c(=O)c2ccccc12	Pyk2 oligo antag -4.14 (no result: Mac1 fbg inh, CD11b adhes enh)
C=CCNC(=S)N/N=C/c1ccc(-c2cc(Cl)ccc2Cl)o1	Pyk2 oligo antag -3.43 (no result: Mac1 fbg inh, CD11b adhes enh)
CCCCCn1ccc(=N)cc1	none
O=C(NC(c1ccccc1)c1c(O)ccc2ccccc12)c1ccccc1Cl (stereo not drawn)	Pyk2 oligo antag -3.3 (no result: Mac1 fbg inh, CD11b adhes enh)
CSc1nnc(COc2ccc(C)cc2)n1N	FAK blocker 37 (no result: Mac1 fbg inh, CD11b adhes enh)
CCCCn1c(CN2CCN(c3ccccc3)CC2)nc2c1c(=O)n(C)c(=O)n2C	Mac1 fbg inh 65.1 (no result: Pyk2 oligo antag)
Cc1cc(C(=O)CSc2nnc(-c3ccco3)o2)c(C)n1Cc1ccco1	none
COc1cc(/C=C2/SC(=S)NC2=O)ccc1OS(=O)(=O)c1ccc(C)cc1	Mac1 fbg inh 91.9 (no result: FAK blocker, Pyk2 oligo antag)
CC1=C(C(=O)OC2CCCCC2)C(c2ccco2)C2=C(CC(C)(C)CC2=O)N1 (stereo not drawn)	Pyk2 oligo antag -3.34
CCOC(=O)c1cnc(SC)nc1Sc1ccccc1	none
COc1ccccc1OCc1ccc(C(=O)N2N=C(C(F)F)CC2(O)C(F)F)o1 (stereo not drawn)	Mac1 fbg inh 81.7
CCOC(=O)N1CCC(Nc2nc3ccccc3nc2NS(=O)(=O)c2ccc(Cl)cc2)CC1	Mac1 fbg inh 91.5
CCOc1cccc(CNc2ccc(O)cc2)c1OCc1ccccc1Cl	FAK blocker 37.0 (no result: Mac1 fbg inh, CD11b adhes enh)
CCOc1ccc(-c2nnc3sc(COc4ccc(C)cc4)nn23)cc1	none
CCc1cc(/C(Cc2ccc3ccccc3n2)=N\O)c(O)cc1O	Mac1 fbg inh 60.2
c1ccc(-n2ncc3c(N4CCCCC4)ncnc32)cc1	Mac1 fbg inh 59 (no result: Pyk2 oligo antag)
COc1ccc(Cn2nc(C)n(N(C)c3ncc(C(F)(F)F)cc3Cl)c2=O)cc1	none
Cn1c(=O)c2c(nc(CN3CCN(c4ccccc4)CC3)n2CCCc2ccccc2)n(C)c1=O	none (no result: Pyk2 oligo antag, Mac1 fbg inh, CD11b adhes enh)
N#Cc1c2n(c3c(=O)n(Cc4ccc(Cl)cc4)cnc13)CCCC2	Pyk2 oligo antag -3.5
O=C(NNC(=O)c1cc(-c2ccc(Cl)cc2Cl)nc2ccccc12)Nc1ccccc1	Pyk2 oligo antag -3.48 (no result: Mac1 fbg inh, CD11b adhes enh)
CC(=O)Nc1ccccc1-c1nc2ccccc2nc1OCC(=O)c1ccc(Cl)cc1	none (no result: FAK blocker, Pyk2 oligo antag)
COc1cccc2cc(-c3cn4cccc(C)c4n3)c(=O)oc12	none (no result: Mac1 fbg inh, CD11b adhes enh)
CCn1c(SCC(=O)c2ccc(O)c(O)c2)nnc1-c1ccc(C)cc1	none
CCOC(=O)c1c(NC(C)=O)sc2c1CCC(C=O)=C2Sc1ccccc1	Pyk2 oligo antag -3.51
CCOC(=O)COc1c(OC)cc(Cl)cc1C1NC(=O)NC(C)=C1C(C)=O (stereo not drawn)	none
